Measured values from PubChem BioAssay (NCI).
Compounds without any hit were thinned out: in the full panel of roughly 79,000, 15% have a hit. Values without a mark were called inactive. Active and inactive are the calls of the source. No stated cut-off is given here; in the data, active means growth inhibition above about 70%; inactive means the rest.

How the values were obtained:
[1] = NCI Yeast Anticancer Drug Screen. Data for the rad50 strain (AID 155);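 further: 0% = growth of vehicle-only cultures of the same strain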; conditions: S. cerevisiae rad50 strain growth inhibition, hits give high values
Method in brief: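 DNA repair mutant yeast, compound exposure, growth read-out; inhibition is taken relative to vehicle.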

[2] = NCI Yeast Anticancer Drug Screen. Data for the mec2-1 strain (AID 157); conditions: S. cerevisiae mec2-1 strain, hits give high values
Method in brief: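 mec2-1 yeast strain, carrying an alteration in DNA damage repair or cell cycle control, was exposed to compounds; growth inhibition was measured relative to vehicle-treated controls.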

[3] = NCI Yeast Anticancer Drug Screen. Data for the sgs1 mgt1 strain (AID 161);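 further: 0% = growth of cultures given vehicle only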; conditions: S. cerevisiae sgs1 mgt1 strain, hits give high values
Method in brief: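 Yeast cells carrying a defined DNA-repair defect were exposed to test compounds. Growth inhibition was measured relative to vehicle-treated controls.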

[4] = NCI Yeast Anticancer Drug Screen. Data for the cln2 rad14 strain (AID 165);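 further: 0% = growth equal to vehicle treated cultures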; conditions: S. cerevisiae cln2 rad14 strain, hits give high values
Method in brief: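 Yeast carrying cln2 and rad14 alterations (cell cycle control and DNA damage repair) were exposed to compounds. Growth inhibition was measured against vehicle-treated controls.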

[5] = NCI Yeast Anticancer Drug Screen. Data for the bub3 strain (AID 167); conditions: S. cerevisiae bub3 mutant strain, hits give high values
Method in brief: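 In this screen, a yeast mutant lacking normal mitotic checkpoint function is challenged with compound. Relative growth versus vehicle gives the inhibition value.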

[6] = NCI Yeast Anticancer Drug Screen. Data for the mlh1 rad18 strain (AID 175); conditions: S. cerevisiae mlh1 rad18 strain growth inhibition, hits give high values
Method in brief: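 Growth inhibition of the yeast strain was measured after compound exposure and expressed relative to vehicle-treated controls. The strain carries defined defects in DNA damage repair.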

[7] = at 5.0 µM (retest, dose inferred, filed as 0.5)
[8] = at 50.0 µM (retest, dose inferred, filed as 5.0)

Structure (SMILES) | growth inhibition [1, 7] | growth inhibition [1, 8] | growth inhibition ([1]; at 50.0 µM) | growth inhibition [2, 7] | growth inhibition [2, 8] | growth inhibition ([2]; at 50.0 µM) | growth inhibition [3, 7] | growth inhibition [3, 8] | growth inhibition ([3]; at 50.0 µM) | growth inhibition [4, 7] | growth inhibition [4, 8] | growth inhibition ([4]; at 50.0 µM) | growth inhibition [5, 7] | growth inhibition [5, 8] | growth inhibition ([5]; at 50.0 µM) | growth inhibition [6, 7] | growth inhibition [6, 8] | growth inhibition ([6]; at 50.0 µM)
Cc1c2c(c(C)c3c1sc1ccccc13)CCN=C2 | 9% | 98% (active) | 55.5% | -14% | 98% (active) | 49.9% | -1% | 98% (active) | 57.6% | -21% | 98% (active) | 94.9% (active) | -5% | 98% (active) | 92.8% (active) | -8% | 99% (active) | 57.2%
NC(=O)c1ccccc1C(=O)O | -6% | 7% | 12.9% | -5% | -2% | 1.85% | 0% | 2% | -36.1% | 2% | 1% | 36.9% | 2% | 9% | 0.6% | -5% | 5% | 5.9%
COc1ccc(CSC(=S)Nc2ccc(Cl)cc2Cl)cc1 | 6% | 98% (active) | 99.2% (active) | 5% | 99% (active) | 99.3% (active) | 8% | 99% (active) | 99.3% (active) | -24% | 96% (active) | 98.7% (active) | -6% | 97% (active) | 99% (active) | 3% | 98% (active) | 98.8% (active)
C=C(C)C1CC2=C(O1)C(=O)c1ccccc1C2=O (stereo not given) | 8% | 99% (active) | 91.9% (active) | 0% | 95% (active) | 82.5% (active) | 7% | 99% (active) | 73% (active) | -9% | 37% | 59.9% | 59% | 96% (active) | 93.1% (active) | 11% | 98% (active) | 89.8% (active)
COC(=O)c1nc(Cl)nc(Cl)c1N | 8% | 95% (active) | 96.7% (active) | 14% | 95% (active) | 97.3% (active) | 11% | 92% (active) | 98.2% (active) | -3% | 92% (active) | 96% (active) | 7% | 95% (active) | 97.8% (active) | 11% | 96% (active) | 98.2% (active)
COc1c(O)cc(C=O)cc1[N+](=O)[O-] | -7% | 14% | 7.3% | 1% | 12% | 2.15% | -1% | 11% | 40.3% | 4% | 20% | 69.2% | -1% | 1% | -9.85% | -4% | 14% | 8.1%
CCCCc1ccc2c(c1)Nc1cc3ccccc3cc1N2 | -3% | 55% | 86.3% (active) | 1% | 26% | 44.5% | 0% | 56% | 54.9% | -13% | 30% | 33.4% | 6% | 81% (active) | 77.8% (active) | 7% | 59% | 95% (active)
CC1=NN(c2ccccc2)C(=O)C1N=Nc1cc(Cl)cc(S(=O)(=O)O)c1O (stereo not given) | 59% | 99% (active) | 66.3% | 66% | 99% (active) | 21.6% | 21% | 52% | 55.7% | 21% | 30% | 29.7% | 66% | 30% | 26.3% | 52% | 99% (active) | 42.5%
Cc1noc(NS(=O)(=O)c2ccc(NCc3c4ccccc4nc4cc(Cl)ccc34)cc2)c1C | 4% | -13% | 98.5% (active) | 4% | -7% | 98.9% (active) | 5% | -6% | 98.5% (active) | 1% | -3% | 98.2% (active) | 9% | -3% | 98.2% (active) | 3% | -5% | 98.3% (active)
COC1/C=C\C=C(/C)C(=O)NC2=CC(=O)C(N)=C(CC(C)CC(OC)C(O)C(C)C=C(C)C1OC(N)=O)C2=O (stereo not given) | -28% | 88% (active) | 86.4% (active) | -23% | 91% (active) | 87.7% (active) | 5% | 92% (active) | 88% (active) | -36% | 81% (active) | 76.9% (active) | -16% | 93% (active) | 87.9% (active) | -22% | 89% (active) | 84% (active)
